The campaign covered roughly 5,500 compounds. About 2,000 (36%) were called active. Inconclusive results (about 18%) are left out. Cut-off read from the data, not from the text of the source: active = normalized growth mostly below about 0.91 (no sharp cut-off); inconclusive = no clear call, values can overlap the other calls; inactive = mostly above about 0.92. The list shows a part of the results.
Assay: chemical genetic growth profiling, strain panel (AID 1159580);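 note: tested at 20 µM; growth read once vehicle control cultures reached saturation at 30 °C; 1 = growth at the plate median or of vehicle wells; lower values mean less growth of the strain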
Settings: growth OD
[1] = S. cerevisiae deletion strains, locus YMR307W, strain GAS1, stronger effect = lower value
[2] = S. cerevisiae deletion strains, locus YNL128W, strain TEP1, stronger effect = lower value
[3] = S. cerevisiae deletion strains, locus YPL055C, strain LGE1, stronger effect = lower value

Measured: normalized growth

NC[C@@H]1O[C@H](C23CC4CC(CC(C4)C2)C3)Cc2c1ccc(O)c2O
active: [1] 0.414 | [3] 0.599
inactive: S. cerevisiae deletion strains, locus YAL040C, strain CLN3, stronger effect = lower value 0.954 | S. cerevisiae deletion strains, locus YER002W, strain NOP16, stronger effect = lower value 0.998 | S. cerevisiae deletion strains, locus YMR263W, strain SAP30, stronger effect = lower value 1 | [2] 0.995 | S. cerevisiae deletion strains, locus YNL175C, strain NOP13, stronger effect = lower value 1.03 | S. cerevisiae deletion strains, locus YNL197C, strain WHI3, stronger effect = lower value 1.03 | S. cerevisiae deletion strains, locus YNL224C, strain SQS1, stronger effect = lower value 1.09 | S. cerevisiae deletion strains, locus YOR083W, strain WHI5 (second series), stronger effect = lower value 1.01

CC12CCC3c4ccc(OCc5ccccc5)cc4CCC3C1C[C@@H](O)[C@@H]2O (stereo partly specified)
inactive: S. cerevisiae deletion strains, locus YBR021W, strain FUR4, stronger effect = lower value 0.995
active: S. cerevisiae deletion strains, locus YBR229C, strain ROT2, stronger effect = lower value 0.0599 | S. cerevisiae deletion strains, locus YCL029C, strain bik1, stronger effect = lower value 0.0651 | S. cerevisiae deletion strains, locus YDL035C, strain GPR1, stronger effect = lower value 0.1 | S. cerevisiae deletion strains, locus YDL074C, strain BRE1, stronger effect = lower value 0.0834 | S. cerevisiae deletion strains, locus YDL101C, strain DUN1, stronger effect = lower value 0.0689 | S. cerevisiae deletion strains, locus YDL134C, strain PPH21, stronger effect = lower value 0.055 | S. cerevisiae deletion strains, locus YDL185W, strain tfp1, stronger effect = lower value 0.058 | S. cerevisiae deletion strains, locus YDL192W, strain arf1, stronger effect = lower value 0.0627 | S. cerevisiae deletion strains, locus YDR101C, strain arx1, stronger effect = lower value 0.127 | S. cerevisiae deletion strains, locus YDR150W, strain NUM1, stronger effect = lower value 0.355 | S. cerevisiae deletion strains, locus YDR162C, strain NBP2, stronger effect = lower value 0.0538 | S. cerevisiae deletion strains, locus YDR318W, strain mcm21, stronger effect = lower value 0.076 | S. cerevisiae deletion strains, locus YDR388W, stronger effect = lower value 0.066 | S. cerevisiae deletion strains, locus YDR502C, strain sam2, stronger effect = lower value 0.0938 | S. cerevisiae deletion strains, locus YEL061C, strain CIN8, stronger effect = lower value 0.0518 | S. cerevisiae deletion strains, locus YER110C, stronger effect = lower value 0.0937 | S. cerevisiae deletion strains, locus YER155C, strain BEM2, stronger effect = lower value 0.0637 | S. cerevisiae deletion strains, locus YER167W, strain BCK2, stronger effect = lower value 0.0557 | S. cerevisiae deletion strains, locus YGL078C, strain dbp3, stronger effect = lower value 0.106 | S. cerevisiae deletion strains, locus YGL086W, strain mad1, stronger effect = lower value 0.0655 | S. cerevisiae deletion strains, locus YGL248W, strain PDE1, stronger effect = lower value 0.0599 | S. cerevisiae deletion strains, locus YGR135W, strain pre9, stronger effect = lower value 0.265 | S. cerevisiae deletion strains, locus YGR252W, strain gcn5, stronger effect = lower value 0.133 | S. cerevisiae deletion strains, locus YHR030C, strain SLT2, stronger effect = lower value 0.0559 | S. cerevisiae deletion strains, locus YHR079C, strain IRE1 (second series), stronger effect = lower value 0.0829 | S. cerevisiae deletion strains, locus YHR094C, strain hxt1, stronger effect = lower value 0.0776 | S. cerevisiae deletion strains, locus YHR129C, strain ARP1, stronger effect = lower value 0.0606 | S. cerevisiae deletion strains, locus YHR200W, strain rpn10, stronger effect = lower value 0.0742 | S. cerevisiae deletion strains, locus YIL066C, strain RNR3, stronger effect = lower value 0.0563 | S. cerevisiae deletion strains, locus YIL073C, strain SPO22, stronger effect = lower value 0.112 | S. cerevisiae deletion strains, locus YIL125W, strain kgd1, stronger effect = lower value 0.0668 | S. cerevisiae deletion strains, locus YIR030C, strain dcg1, stronger effect = lower value 0.104 | S. cerevisiae deletion strains, locus YJL095W, strain BCK1, stronger effect = lower value 0.062 | S. cerevisiae deletion strains, locus YJL134W, strain LCB3, stronger effect = lower value 0.0681 | S. cerevisiae deletion strains, locus YJL168C, strain set2, stronger effect = lower value 0.0842 | S. cerevisiae deletion strains, locus YJL187C, strain SWE1 (second series), stronger effect = lower value 0.0613 | S. cerevisiae deletion strains, locus YJR043C, strain POL32, stronger effect = lower value 0.0826 | S. cerevisiae deletion strains, locus YJR075W, strain HOC1, stronger effect = lower value 0.0841 | S. cerevisiae deletion strains, locus YKL009W, strain mrt4, stronger effect = lower value 0.0811 | S. cerevisiae deletion strains, locus YKL068W, stronger effect = lower value 0.187 | S. cerevisiae deletion strains, locus YKL085W, strain MDH1 (second series), stronger effect = lower value 0.068 | S. cerevisiae deletion strains, locus YKL085W, strain MDH1, stronger effect = lower value 0.068 | S. cerevisiae deletion strains, locus YKL190W, strain CNB1, stronger effect = lower value 0.0552 | S. cerevisiae deletion strains, locus YKR001C, strain vps1, stronger effect = lower value 0.062 | S. cerevisiae deletion strains, locus YLR039C, strain RIC1, stronger effect = lower value 0.0869 | S. cerevisiae deletion strains, locus YLR058C, strain SHM2, stronger effect = lower value 0.0598 | S. cerevisiae deletion strains, locus YLR102C, strain apc9, stronger effect = lower value 0.0693 | S. cerevisiae deletion strains, locus YLR262C, strain YPT6, stronger effect = lower value 0.103 | S. cerevisiae deletion strains, locus YLR268W, strain sec22, stronger effect = lower value 0.0915 | S. cerevisiae deletion strains, locus YLR330W, strain CHS5, stronger effect = lower value 0.0559 | S. cerevisiae deletion strains, locus YLR342W, strain FKS1 (second series), stronger effect = lower value 0.0702 | S. cerevisiae deletion strains, locus YLR371W, strain rom2, stronger effect = lower value 0.0664 | S. cerevisiae deletion strains, locus YLR418C, strain cdc73, stronger effect = lower value 0.101 | S. cerevisiae deletion strains, locus YML016C, strain PPZ1, stronger effect = lower value 0.0511 | S. cerevisiae deletion strains, locus YML032C, strain rad52, stronger effect = lower value 0.0688 | S. cerevisiae deletion strains, locus YML124C, strain tub3, stronger effect = lower value 0.117 | S. cerevisiae deletion strains, locus YMR078C, strain ctf18, stronger effect = lower value 0.0734 | S. cerevisiae deletion strains, locus YMR223W, strain ubp8, stronger effect = lower value 0.0801 | [1] 0.114 | S. cerevisiae deletion strains, locus YNL067W, strain RPL9B, stronger effect = lower value 0.093 | [2] 0.0726 | S. cerevisiae deletion strains, locus YNL153C, strain GIM3, stronger effect = lower value 0.0573 | S. cerevisiae deletion strains, locus YNL233W, strain BNI4, stronger effect = lower value 0.0603 | S. cerevisiae deletion strains, locus YNL250W, strain rad50, stronger effect = lower value 0.0963 | S. cerevisiae deletion strains, locus YNL271C, strain bni1, stronger effect = lower value 0.129 | S. cerevisiae deletion strains, locus YNL298W, strain CLA4, stronger effect = lower value 0.0669 | S. cerevisiae deletion strains, locus YNL307C, strain MCK1, stronger effect = lower value 0.0674 | S. cerevisiae deletion strains, locus YNR052C, strain pop2, stronger effect = lower value 0.0752 | S. cerevisiae deletion strains, locus YOL006C, strain TOP1, stronger effect = lower value 0.114 | S. cerevisiae deletion strains, locus YOL012C, strain htz1 0.149 | S. cerevisiae deletion strains, locus YOL147C, strain pex11, stronger effect = lower value 0.0612 | S. cerevisiae deletion strains, locus YOR061W, strain CKA2, stronger effect = lower value 0.0522 | S. cerevisiae deletion strains, locus YOR069W, strain VPS5, stronger effect = lower value 0.0556 | S. cerevisiae deletion strains, locus YOR136W, strain idh2, stronger effect = lower value 0.077 | S. cerevisiae deletion strains, locus YOR144C, strain elg1, stronger effect = lower value 0.0719 | S. cerevisiae deletion strains, locus YOR184W, strain ser1, stronger effect = lower value 0.0768 | S. cerevisiae deletion strains, locus YOR316C, strain cot1, stronger effect = lower value 0.0738 | [3] 0.0696 | S. cerevisiae deletion strains, locus YPL241C, strain CIN2, stronger effect = lower value 0.0593 | S. cerevisiae deletion strains, locus YPR119W, strain clb2, stronger effect = lower value 0.0659 | S. cerevisiae deletion strains, locus YPR141C, strain kar3, stronger effect = lower value 0.106 | S. cerevisiae deletion strains, locus YPR163C, strain tif3, stronger effect = lower value 0.0746 | S. cerevisiae deletion strains, locus YPR167C, strain met16, stronger effect = lower value 0.0654 | S. cerevisiae deletion strains, strain wtn01, stronger effect = lower value 0.107 | S. cerevisiae strains, strain wild type, stronger effect = lower value 0.0526

Reference: PubChem BioAssay AID1159580 (chemical genetic matrix, 2015)
